From PubChem BioAssay
Marburg entry inh = blocks Marburg virus binding to or entry into cells. Marburg virus pseudotyped entry inhibition, cell reporter. Potency, µM (highest dose often 37.8 µM), for the others: at the top dose activity change, negative = inhibition, actives largely listed as inhibitors. 300,000 tested, 1.8% active; calls by dose curve; tested in HEK293 cells; also: potency is read from the fitted curve at half-maximal effect
HCMV antiviral = inhibitors of human cytomegalovirus; HFF cells, HCMV-luciferase reporter, 72 h; active compounds read low; activity change, negative = inhibition, % at 57.5 µM; 410,000 tested, 4.5% active; AID 1259415; in the data active = activity change below about -60%; inconclusive = no clear call, values can overlap the other calls; inactive = above about -39%
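Steps: HFFs plated, 16 h 37C; compounds added; HCMV-luciferase added to MOI 1 PFU/cell; 72 h 37C; OneGlo reagent, 5 min room temperature; luminescence read, normalized to controls.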
HCV inhibitor = blocks hepatitis C virus; 340,000 tested, 3.4% active; Huh7.5.1 HCVcc-Cre infection, luciferase reporter, 44 h; AID 651820; Potency, µM (titrated, usually from 41.8 µM), without a hit: at the top dose activity change, negative = inhibition, most hits filed as inhibitors; also: potency is read from the fitted curve at half-maximal effect
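A cell-based infection assay in which seeded cells (1,000 per well) receive test compound after 4 h, are inoculated with HCVcc-Cre at approximately 0.5 moi, and are incubated 44 h before luminescence detection.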
Pf growth 48h = P. falciparum growth inhibition at 48 hours (one generation); P. falciparum luciferase growth in erythrocytes, 48 h; Potency, µM (titrated, usually from 28.7 µM), inactives show top-dose activity change, negative = inhibition, most hits filed as inhibitors; 310,000 tested, 5.9% active; also: potency is read from the fitted curve at half-maximal effect
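Read-out is firefly luciferase luminescence from an integrated reporter in P. falciparum, so falling signal marks reduced parasite growth. Infected erythrocytes were at 2% hematocrit and 0.1% parasitemia (final) in Albumax-supplemented RPMI 1640.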
Pf growth 96h = P. falciparum growth inhibition at 96 hour, primary screen for plastid delayed-death inhibitors | Potency, µM (highest dose often 28.7 µM), inactives show top-dose activity change, negative = inhibition, usual class: inhibitors | 320,000 tested, 6.9% active | P. falciparum luciferase reporter growth, 96 h | AID 504834; also: potency is read from the fitted curve at half-maximal effect
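Erythrocytes infected with luciferase-expressing P. falciparum were dispensed at 2% hematocrit and 0.05% parasitemia (final), then incubated with compounds 96 hours at 37 C in 5% CO2. Luminescence after detection reagent addition reported growth.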
LASV entry inh = blocks Lassa virus binding to or entry into cells | Lassa virus pseudotype entry inhibition, cell reporter | Potency, µM (doses to about 37.9 µM), inactives show at the highest dose activity change, negative = inhibition, most hits filed as inhibitors | 300,000 tested, 1.2% active | AID 540256; calls by dose curve; tested in HEK293 cells; also: potency is read from the fitted curve at half-maximal effect; nearly all actives have a fitted effect of over 50% in size
* hit, by the source's call; i = inactive; ? = inconclusive; · = no result given; [ ] = another dose, or the depositor's remark. Most compounds without a hit are left out; they make up all but 14% or so of the library. Unless noted, calls follow the shape of the dose curve; as a rule, active = well fitted inhibition curve with a large enough effect; inconclusive = small, poorly fitted or top-dose-only effect, or another doubt; inactive = no such curve, though single readings can be large or run the other way. % is scaled to controls: 0 for no effect and ±100 for the full control effect.

SMILES	Marburg entry inh	HCMV antiviral	HCV inhibitor	Pf growth 48h	Pf growth 96h	LASV entry inh
Cc1ccc(CN(C)C(=O)c2c(C)nn(-c3ccccc3)c2C)cc1	1.0%[46.1 µM]	-25.3	-1.0%	-14.3%	-22.0%	13.1%
CCCNC(=O)c1ccc(N2CCC3(CC2)CC(c2ccccc2)=NO3)c(NC(=O)Cc2ccc(F)cc2)c1	·	-15.6	-28.7%	?	4.65µM*	·
CCOC(=O)c1ccccc1NC(=O)c1nn(-c2ccc(C)cc2)c(=O)n(C)c1=O	·	27.8	·	·	·	?
CCOc1ccc(NC(=O)CN2CCCN(Cc3cc(C)ccc3C)S2(=O)=O)cc1	4.4%[46.1 µM]	?	·	·	·	-3.5%[46.1 µM]
O=C1NCCOC(=O)[C@H](Cc2ccc(F)cc2)C/C=C\C[C@H]1CC(=O)N(CCO)Cc1ccccc1	·	-18.0	?	·	·	·
Cc1ccc(S(=O)(=O)NC(=O)Nc2ccccc2)cc1	-6.6%[14.2 µM]	-21.2	8.0%	31.3%	6.57µM*	16.2%
Cc1ccc(C(C(=O)NC(C)(C)C)N(Cc2ccco2)C(=O)Cn2nnc(-c3cccs3)n2)cc1 (stereo not drawn)	11.2%	-36.5	?	9.28µM*	23.2%	-1.6%
Cc1ccc(-c2c(C(=O)N3CCN(c4cccc(C)c4C)CC3)oc(=O)c3ccccc23)cc1	?	-33.4	·	·	·	?
C=CCOC(=O)[C@H](C#N)c1nc2ccccc2nc1N1CCC(C(=O)OCC)CC1	-3.6%	·	·	·	·	·
Cc1cc(C(=O)C(=O)NC(C)C)c(C)n1-c1ccc([N+](=O)[O-])cc1	1.6%	-10.8	5.8%	7.38µM*	?	5.2%
Cc1ccc(C)c2c3c([nH]c12)-c1nonc1CC3	9.5%	-8.4	10µM*	·	-24.5%	-8.4%
Cc1ccc(S(=O)(=O)NC(=O)Nc2ccc(F)cc2)cc1	13.3%	-23.8	9.5%	-6.6%	?	0.4%
CCOC(=O)Cn1c(=O)n(CC2CCCO2)c2nc(-c3ccc(C)cc3)nc(C(N)=O)c21 (stereo not drawn)	·	4.4	·	·	·	-4.6%[46.1 µM]
O=C(C=Cc1ccccc1O)c1ccccc1O	?	20.3	?	·	·	-13.6%[46.1 µM]
COc1ccc(NCC(O)Cn2c(C)c(C)c3ccccc32)cc1 (stereo not drawn)	-26.4%[46.1 µM]	-22.0	?	?	7.38µM*	?
CC1Cc2cc(-c3csc(NC(=O)Cc4cccs4)n3)ccc2N1S(C)(=O)=O (stereo not drawn)	?	-99.8*	6.31µM*	13.1µM*	?	?
O=C(NCCc1nc2ccccc2n1Cc1ccc(F)cc1)c1ccco1	-18.1%[46.1 µM]	-11.8	·	·	·	-7.0%[46.1 µM]
O=C(C(=O)N1CCCCCC1)c1c[nH]c2ccccc12	4.9%	3.9	12.0%	-2.4%	-17.9%	-14.6%
COc1ccc(NC(C)C(=O)Nc2ccc(C(C)(C)C)cc2)cc1Cl (stereo not drawn)	-7.2%	5.7	?	?	·	-21.6%
CC1CN(S(=O)(=O)c2cccc(C(=O)N(CCc3ccccc3)Cc3ccccc3)c2)CC(C)O1 (stereo not drawn)	?	·	?	2.94µM*	?	-25.1%
COc1ccc(-c2ccc3oc(-c4ccc(OC)cc4)c(C#CCO)c3c2)cc1	·	-92.5*	?	·	·	·
O=[N+]([O-])c1ccc(COc2ccccc2/C=N/O)cc1	-4.1%	-19.7	?	68.6%	60.3%	-14.1%
COc1cc(C2C(=O)N(C3CCC(C)CC3)CC(=O)N2CCc2ccc(Cl)cc2)ccc1OC(C)C (stereo not drawn)	·	-9.7	·	·	·	-7.1%[46.1 µM]
CSc1nc(Nc2ccc(C)cc2)c(C#N)c(-c2ccccc2)n1	?	0.5	·	·	·	12.3%[46.1 µM]
Cc1cc(C(=O)Cn2cnc3cc(F)ccc3c2=O)c(C)n1C1CC1	?	49.4	0.0%	·	·	17.6%[46.1 µM]
SMILES	Marburg entry inh	HCMV antiviral	HCV inhibitor	Pf growth 48h	Pf growth 96h	LASV entry inh
CC(=O)C1=C(O)C(=O)N(c2ccccn2)C1c1ccc(C)cc1 (stereo not drawn)	?	28.0	?	3.8%	0.37µM*	5.2%
Cc1cc(C)c(S(=O)(=O)N/N=C/c2ccc([N+](=O)[O-])o2)c(C)c1	14.2%[46.1 µM]	13.2	9.7%	7.2%	-14.2%	12.4%[46.1 µM]
COc1ccc(CCC(C)NCC2CCCCC2)cc1 (stereo not drawn)	?	-11.5	-23.5%	?	13.1µM*	?
CCN(Cc1ccc(C#CCCO)cc1)CC1CCCN(CCc2cccc(OC)c2)C1 (stereo not drawn)	·	-18.0	11.2µM*	?	2.08µM*	·
O=C(NCc1ccccc1)c1ccc(Cl)c(S(=O)(=O)N2CCCC2)c1	·	-25.3	-24.6%	·	·	·
Cc1ccc2c(c1)-c1c(ssc1=S)C(C)(C)N2C(=O)CSc1nncn1C	?	-2.6	10µM*	?	5.1%	?
N#CC1=C(N)NC(SCC(=O)O)=C(C#N)C12CCCC2	-21.5%[46.1 µM]	7.6	11.5%	-13.9%	96.5%[5.75 µM]	-1.5%
Cc1noc(C)c1COC(=O)c1ccccc1Oc1ccccc1	?	72.7	-18.3%	-4.7%	13.1µM*	-26.2%
Cc1[nH]n(-c2ccccc2)c(=O)c1C(=O)c1cccc(F)c1	10.3µM*	-36.1	?	-0.7%	-15.5%	?
Cc1nnc(N2CCN(C(=O)Nc3cccc(C(F)(F)F)c3)CC2)c2nn(-c3ccccc3)c(C)c12	·	?	·	·	·	-16.8%[46.1 µM]
Cc1ccc2c(c1)cc(C(=O)NCc1ccccc1C)n2C	?	-20.4	·	·	·	?
COc1ccc(-c2cnc3c(NC(C)=O)cc(-c4cccc(C(=O)N(C)C)c4)cn23)cc1OC	·	-36.6	·	·	·	·
CCOCCCNC(=S)N1CCCN(c2nc3c(C)c(C)ccc3cc2C#N)CC1	?	-9.1	10µM*	-5.4%	?	-28.3%[46.1 µM]
COc1ccc(C(C)=O)cc1CC(C(=O)c1ccc(C)c(C)c1)N(C)C (stereo not drawn)	-0.6%	3.0	-6.6%	-29.1%	-13.1%	?
CCCCN=CC1=C(O)CC(c2ccccc2)CC1=O (stereo not drawn)	?	-62.3*	23.2%	-14.9%	43.1%	-23.5%
CN(Cc1cccs1)C(=O)COc1cccc(-n2cnnn2)c1	-14.9%	-12.4	-10.2%	34.9%	0.0%	-0.4%
COC(=O)[C@@H]1[C@@H]2C[C@H]3c4[nH]c5cc(OC)ccc5c4CCN3C[C@@H]2C[C@H](OC(=O)/C=C\c2cc(OC)c(OC)c(OC)c2)[C@H]1OC	·	·	·	5.1µM*	?	·
Cc1ccc(-n2nc(C)c3c2OC(N)=C(C#N)C3c2ccncc2)cc1 (stereo not drawn)	15.5%	91.3	1.6%	-2.0%	0.522µM*	-14.5%
Cc1ccc(CCNC(=O)Cn2ncc3c([nH]c4ccc(C)cc43)c2=O)cc1	·	4.2	·	·	·	27.5%[46.1 µM]
C=C(C)CN(CC)C(=O)c1ccc(OC2CCN(S(=O)(=O)N(C)C)CC2)cc1	·	-1.3	-27.5%	0.0%	4.15µM*	·
COc1ccc(Br)cc1CN(C)CC(=O)Nc1cccc(S(=O)(=O)N2CCCC2)c1	?	?	8.91µM*	·	·	?
